This is an account of results in PubChem BioAssay (NCI).

About 83,000 compounds went through this panel and 20% of them were active in at least one assay; those are over-represented in the sample as a whole.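 Compound tested at a single concentration for 48 hours in 96-well plates; a percent growth value below 10 was scored as active.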 Calls of active or inactive are those of the source.

This experiment relates to A498 renal. Put plainly: NCI-60 one-dose screen, 48 h (100 = growth as untreated, 0 = no growth, -100 = all killed). Particulars: 10 µM unless noted.
Regarding `Cc1cc(C)c(S(=O)(=O)N2CCN(c3cc4c(cc3F)c(=O)c(C(=O)O)cn4C3CC3)CC2)c(C)c1`, the growth was 63% (inactive).

As to `CCn1cc(C(=O)O)c(=O)c2cc(F)c(N3CCN(S(=O)(=O)c4ccc(OC)c(OC)c4)CC3)cc21`, the growth is 90.4% (inactive).

As for `Cc1ccc(S(=O)(=O)OCC(=O)Nc2ccc(C(=O)O)c(O)c2)cc1`, the growth is 99.3% (inactive).

For the compound `O=S(=O)(c1ccccc1)n1ccc(-c2ccc3c(c2)CCO3)n1`, the growth was 71.2% (inactive).

As for `Clc1ccc(-c2nc(-c3ccco3)cn3ccnc23)cc1`, the growth was 36.8% (inactive).

As for `CCn1cc(C(=O)O)c(=O)c2cc(F)c(N3CCN(S(=O)(=O)c4cccc5ccccc45)CC3)cc21`, the growth is -0.385% (active).

For the compound `O=P([O-])(O)OP(=O)([O-])O.[NH-][C@H]1CCCC[C@@H]1[NH-].[OH-].[OH-].[Pt+4]`, the growth was 81.7% (inactive).

Regarding `O=C(CC(O)c1ccncc1)c1ccccc1` (stereo not drawn), the growth is 62.4% (inactive).

For `O=c1oc2c([nH]c3ccc4ccccc4c32)c2ccccc12`, the growth is 106% (inactive).

Regarding `Nc1c(C(=O)Nc2ccccc2)sc2nc3c(cc12)CCC3`, the growth is 80.7% (inactive).

For the compound `COc1ccc(C2CC(c3cccs3)=NN2c2ccc(S(=O)(=O)NC(=O)NCc3cccc(OC)c3)cc2)cc1` (stereo not drawn), the growth is 102% (inactive).

As to `COc1cc(NC(=O)CSc2nc3ccc(C)cc3c(=O)n2-c2ccccc2)cc(OC)c1OC`, the growth was 62.7% (inactive).

As to `Cc1ccc(S(=O)(=O)OC2COCOC2C(OS(=O)(=O)c2ccc(C)cc2)C2OCOCC2OS(=O)(=O)c2ccc(C)cc2)cc1` (stereo not drawn), the growth was 95.9% (inactive).
